According to PMC5540273 (PLoS ONE, 2017):

Experiments:
Conditions in all cases: concentration: 1 μM, replicates: in singlicate; n = 1
AMPK-alpha2 = system: T1, AMPK-alpha2
T1 construct: gene PRKAA2

ANKK1 = system: ANKK1
ARK5 = system: T2, ARK5
T2 construct: gene NUAK1

ASK1 = system: T3, ASK1
T3 construct: gene MAP3K5

ASK2 = system: T4, ASK2
T4 construct: gene MAP3K6

AURKA = system: AURKA
AURKB = system: AURKB
AURKC = system: AURKC
AXL = system: AXL
BIKE = system: T5, BIKE
T5 construct: gene BMP2K
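Also: KINOMEscan kinase panel screen.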

Row | Compound | %Inh (AMPK-alpha2) [%] | %Inh (ANKK1) [%] | %Inh (ARK5) [%] | %Inh (ASK1) [%] | %Inh (ASK2) [%] | %Inh (AURKA) [%] | %Inh (AURKB) [%] | %Inh (AURKC) [%] | %Inh (AXL) [%] | %Inh (BIKE) [%]
1 | CCn1cnc2c(N)ncnc21 [GW345098] | 0 | 0 | 0 | 15 | 0 | 4 | 6 | 4 | 0 | 5
2 | Nc1nccc(-c2c(-c3ccc(F)cc3)ncn2C2CCN(CC(F)(F)F)CC2)n1 [SB-236560] | 0 | 0 | 0 | 0 | 0 | 2 | 0 | 0 | 46 | 0
3 | NS(=O)(=O)c1cccc(-c2ccc3ncc(N4CCOCC4)nc3c2)c1 [GSK1535721] | 12 | 15 | 0 | 0 | 0 | 19 | 0 | 0 | 2 | 0
4 | Fc1ccc(-c2ncn(CCCN3CCOCC3)c2-c2ccccn2)cc1 [SB-211742] | 0 | 0 | 0 | 10 | 0 | 0 | 0 | 0 | 6 | 23
5 | COc1ccc(Nc2nccc(N3CCC(NC(=O)Nc4cc(C)ccc4C)C3)n2)cc1 (stereo not shown) [GSK1379741] | 0 | 0 | 11 | 12 | 0 | 15 | 37 | 46 | 0 | 0
6 | Cc1cccc(Cn2ccn3c(=O)cc(N4CCOCC4)nc23)c1 [GSK2297542] | 12 | 19 | 12 | 0 | 6 | 15 | 0 | 18 | 5 | 15
7 | NS(=O)(=O)CCc1cccc(Nc2nccc(-c3c(-c4cccc(NC(=O)c5c(F)cccc5F)c4)nn4ccccc34)n2)c1 [GSK336735] | 33 | 83 | 84 | 2 | 0 | 93.5 | 81 | 72 | 90.5 | 27
8 | COc1ccc(S(=O)(=O)NC2CCN(c3cc(C)nc(Nc4cccc(C#N)c4)n3)CC2)cc1.O=C(O)C(F)(F)F [GSK1653539] | 0 | 14 | 8 | 0 | 0 | 2 | 7 | 0 | 0 | 5
9 | O=C1Cc2cc(Nc3nc(NCc4cccc(S(=O)(=O)C(F)(F)F)c4)ncc3C(F)(F)F)ccc2N1 | 0 | 0 | 22 | 11 | 0 | 1 | 13 | 0 | 2 | 0
10 | O=C(Nc1cccc(-c2nn3ncccc3c2-c2ccnc(Nc3cccc(C(F)(F)F)c3)n2)c1)c1c(F)cccc1F [GSK299495] | 15 | 0 | 12 | 1 | 3 | 9 | 29 | 56 | 6 | 19
11 | COc1cc(Nc2nccc(N3CCC(NC(=O)c4cccc(NC(C)=O)c4)C3)n2)cc(OC)c1OC (stereo not shown) [GSK1379754] | 12 | 34 | 31 | 0 | 0 | 97.6 | 0 | 88 | 36 | 86
12 | CSc1ccc(-c2cc3ncnc(SCC(=O)O)c3s2)cc1 | 5 | 0 | 0 | 0 | 0 | 0 | 78 | 12 | 5 | 12
13 | O=c1cc(N2CCOCC2)nc2n(Cc3cccc(F)c3)ccn12 [GSK2297430] | 21 | 0 | 7 | 0 | 6 | 0 | 0 | 32 | 14 | 26
14 | CN1c2ccc(CNc3ccc(F)cc3)cc2-c2c(cnn2C)S1(=O)=O | 13 | 0 | 6 | 0 | 3 | 0 | 21 | 0 | 11 | 0
15 | O=C(NCCNc1ccnc(Nc2ccc(F)cc2)n1)Nc1ccccc1F [GSK1379880] | 0 | 0 | 21 | 1 | 0 | 11 | 32 | 6 | 0 | 0
16 | Cc1c2ccc(N(C)c3ccnc(Nc4cccc(S(N)(=O)=O)c4)n3)cc2nn1Cc1ccccc1.Cl.Cl [GW787226] | 0 | 0 | 0 | 0 | 0 | 29 | 54 | 38 | 73 | 0
